# This is a sample that favours compounds with a hit; in the whole collection about 6.1% have one here.
# ATXN2 expr inh – inhibitors of ATXN2 expression | HEK-293 ATXN2-luciferase reporter, luminescence, 24 h | Potency, µM (titrated, usually from 57 µM), inactives show at the top dose activity change, negative = inhibition, actives largely listed as inhibitors | 360,000 tested, 0.72% active | AID 1745845; note: % is set by controls: 0 for no effect and ±100 for the full control effect; nearly all actives have a fitted effect of over 55% in size
#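 ATXN2-luciferase reporter cells (luciferase flanked by upstream and downstream ATXN2 gene portions) were treated 24 h at 37 °C with compounds at up to 57 uM. SteadyGlo luminescence gave expression; GF-AFC fluorescence gave viability.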
# ATXN viability – cell viability loss in ATXN counter-screen; S2 cells (HEK-293 line with an ATXN2-luciferase reporter) viability, CellTiter-Fluor protease fluorescence, 24 h; Potency, µM (doses to about 56.7 µM), most hits filed as cytotoxic; 400,000 tested, 0.49% active; note: nearly all actives have a fitted effect of over 40% in size
# HepG2 viability – HepG2 cytotoxicity, counter-screen for TGF-b inhibitors | HepG2 CAGA-GFP viability, ATP luminescence, 18 h | Potency, µM (series often up to 46.1 µM), for inactives: at the highest dose activity change, negative = cytotoxicity, most hits filed as cytotoxic | 410,000 tested, 0.76% active | AID 588856
#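 CellTiter-Glo luminescence gave cytotoxicity after 18 hours at 37 degrees C. The cells were HepG2 CAGA-GFP in 1% FBS DMEM, stimulated with 500 pg/mL TGF-beta after compound addition. %Activity was normalised to no-cell wells (complete cell-killing) and DMSO (no toxicity), and curves were fitted and classified.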
# TGFb SMAD3 inh – TGF-b pathway inhibition. HepG2 CAGA-GFP TGF-b/SMAD3 reporter, GFP fluorescence, 18 h; TGF-beta stimulated, 500 pg/mL final. Potency, µM (doses to about 46.1 µM), for the others: top-dose activity, negative = inhibition, most hits filed as inhibitors. 410,000 tested, 1.2% active. AID 588855; note: % is set by controls: 0 for no effect and ±100 for the full control effect; nearly all actives have a fitted effect of over 65% in size
#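 First, reporter cells (HEPG2 CAGA-GFP) rested 2 h at 37 degrees C. Next, compounds were pinned in and TGF-beta added to 500 pg/mL final. After 18 h, GFP was imaged per cell and summed per well.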
# RORg inh – inhibitors of mouse ROR gamma transcriptional activity; P51450; Drosophila S2 Gal4-RORgamma UAS-luciferase reporter, 20 h; Potency, µM (highest dose often 53.6 µM), without a hit: top-dose activity change, negative = inhibition, most hits filed as inhibitors; 310,000 tested, 5.4% active; note: % is set by controls: 0 for no effect and ±100 for the full control effect; nearly all actives have a fitted effect of over 60% in size
# Target sequence (P51450 whole entry, looked up, the tested form may be a part): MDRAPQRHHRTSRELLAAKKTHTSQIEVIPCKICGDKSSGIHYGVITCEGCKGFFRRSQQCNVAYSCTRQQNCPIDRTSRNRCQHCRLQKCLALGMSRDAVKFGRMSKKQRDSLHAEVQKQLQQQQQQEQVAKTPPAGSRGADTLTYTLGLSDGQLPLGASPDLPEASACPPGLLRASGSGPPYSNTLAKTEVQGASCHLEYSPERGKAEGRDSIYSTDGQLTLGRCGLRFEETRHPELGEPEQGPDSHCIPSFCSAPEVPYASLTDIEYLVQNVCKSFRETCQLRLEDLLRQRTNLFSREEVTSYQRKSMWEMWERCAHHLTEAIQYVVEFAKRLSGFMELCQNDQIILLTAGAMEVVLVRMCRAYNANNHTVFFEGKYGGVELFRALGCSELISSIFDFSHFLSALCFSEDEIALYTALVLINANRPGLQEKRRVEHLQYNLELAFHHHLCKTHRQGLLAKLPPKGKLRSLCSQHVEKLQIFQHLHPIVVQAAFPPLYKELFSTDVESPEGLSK
#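 Schneider cells (Drosophila), stable Gal4 DBD–ROR gamma + UAS-luc; 1 hr cmpd preincubation; Cu2+ induction 700 uM final; 20 hr ambient; luminescence.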
# VP16 counter – Gal4-VP16 reporter inhibition counter-screen; Drosophila S2 Gal4-VP16 UAS-luciferase, luminescence, 20 h; Potency, µM (top dose mostly 53.6 µM), for inactives: at the top dose activity, negative = inhibition, hits mostly inhibitors; 310,000 tested, 3.5% active; AID 2546;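 note: Gal4-VP16 expression switched on by copper sulfate through the metallothionein promoter; % is set by controls: 0 for no effect and ±100 for the full control effect; nearly all actives have a fitted effect of over 50% in size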
# Numbers without * were called inactive; i = inactive; ? = inconclusive; . = not tested or not shown; ! = a repeat was not active; [ ] = another dose, or the depositor's remark. Calls come from the whole dose curve; as a rule, active = well fitted curve in the direction sought with a large enough effect; inconclusive = small, poorly fitted or top-dose-only effect, or another doubt; inactive = no such curve, though single readings can be large; an effect the other way counts as inactive or inconclusive. Potency is the fitted concentration of half-maximal effect.
SMILES,ATXN2 expr inh,ATXN viability,HepG2 viability,TGFb SMAD3 inh,RORg inh,VP16 counter
Cc1c(CCOC(=O)CC23CC4CC(CC(C4)C2)C3)sc[n+]1CC(=O)c1ccccc1,-58%,.,-109%,?,?,4.5µM*
O=C(NC1=NCCS1)c1cc(-c2cccs2)nc2ccccc12,-16%,i,-19%,-9%,25µM*,?
Cc1ccc(-c2csc3nc[nH]c(=S)c23)cc1,-18%,?,-23%,0%,0.025µM*,0.014µM*
Cc1[nH]nc(-c2ccc(O)cc2O)c1-c1ccc(Cl)cc1,-34%,i,-45%,?,13µM*,22µM*
CC(=NNC(=S)N1CCN(C2CCCCCC2)CC1)c1ccccn1,-82%,1.2µM*,-79%,?,.,.
CCOC(=O)N1CCc2c(sc(NCc3cccs3)c2C(=O)Nc2ccc(OC)cc2OC)C1,.,.,-14%,10µM*,.,.
COC(=O)c1c(NC(=O)COC(=O)c2ccc(O)cc2)sc2c1CCCCC2,?,?,-4%,3%,?,18µM*
COc1ccc(N2CCN(C(=O)c3cc(-c4ccc(C)c(F)c4)on3)CC2)cc1,4%,i,-5%,1%,.,.
C[C@H]1CN([C@@H](C)CO)C(=O)Cc2cc(NC(=O)CCC(F)(F)F)ccc2O[C@H]1CN(C)Cc1ccc(-c2ccccc2)cc1,?,.,18µM*,13µM*,.,.
Cc1ccc(OCC(=O)Nc2ccncc2)c(C)c1,9%,?,-53%,?,4%,16µM*
O=C1NCCCC2c3cc(O)c4ccccc4c3OC12N1CCCCC1 (centres undefined),.,.,.,.,10µM*,?
CCCCC[C@@H](C)N1C[C@@H](COCc2ccccc2)Oc2cc(N3CC[C@@H](N(C)C)C3)ccc2S1(=O)=O,?,28µM*,.,.,.,.
Cc1cc(C)c2c(=O)cc(C(=O)NCc3ccc(S(N)(=O)=O)cc3)oc2c1,-9%,i,7%,28%,.,.
CCOC(=O)c1nnc(-c2ccc(C)cc2)nc1Oc1ccccc1Cl,7%,i,-17%,?,7%,6.3µM*
CC1=CC(C)(C)NC(=S)N1c1cc(C)cc(C)c1,-8%,i,4%,?,3.5µM*,?
c1ccc(CCNc2ccccn2)nc1,31%,i,6%,-11%,.,.
S=C1NCN(Cc2cccnc2)CN1,-22%,i,9%,-4%,12%,-4%
CCOc1ccc(C(=O)O/N=C(\N)c2ccccn2)cc1,.,i,-64%,7%,4.5µM*,10µM*
CCOC(=O)C1=NN(C(=O)COc2ccccc2)C(O)(c2ccc(Cl)cc2)C1 (centres undefined),-15%,i,-1%,-24%,3.5µM*,11µM*
O=C(O)c1c(O)c(-c2ccccc2)nc2ccccc12,40%,i,.,.,.,.
COc1ccc(/C=C2/SC(=S)N(CCC(=O)N3CCN(C)CC3)C2=O)cc1,14%,?,0%,0%,10µM*,19%
C=CCn1c(Cc2c[nH]c3ccccc23)nnc1SCC(=O)NCc1ccccc1,.,.,-19%,-14%,17%,0%
O=C(NC1CCCc2c1cnn2-c1ccccc1F)c1ccccn1 (centres undefined),.,i,-34%,0%,52%,3%
Oc1ccc(-c2nnc(SCC3CCCCC3)o2)cc1,43%,?,11µM*,-29%,3.2µM*,8.9µM*
COc1ccccc1/C=C\C=N\n1c(-c2ccc(Cl)cc2)n[nH]c1=S,-15%,?,-21%,0%,1.6µM*,?
SMILES,ATXN2 expr inh,ATXN viability,HepG2 viability,TGFb SMAD3 inh,RORg inh,VP16 counter
COc1cccc(CNCCc2c[nH]c3ccccc23)c1OCc1ccc(F)cc1,20µM*,?,13µM*,?,?,?
CC(C)(C)CC(C)(C)N=C1Nc2cc(Cl)c(Cl)cc2N[C@]12C[C@H]1CCCC(=O)N3CC[C@@H](C2)[C@@H]13,.,.,-44%,7.1µM*,.,.
COc1ccc(C(=O)NC(=S)N2CCCc3ccccc32)cc1OC,3%[11.3 µM],i,3%,-4%,-44%,-14%
O=C(Nc1ccc(Cl)cc1)c1cc(S(=O)(=O)NC2CCCCCC2)ccc1F,.,.,-88%,8.9µM*,.,.
CCOC(=O)c1ccc(NC(=O)c2c(N3CCCC3=O)c3cc(OC)ccc3n2C)cc1,-25%,i,-20%,-19%,.,.
N#Cc1ccccc1NC(=O)C(=O)NCCc1csc(-c2ccc(C(F)(F)F)cc2)n1,.,.,11%,16%,.,.
Cc1cccc(C(=O)NNC(=O)c2cccc(C)c2)c1,10%,i,11%,12%,21%,6%
O=C(NCCc1nc2ccccc2n1CCCOc1ccccc1)C1CCCCC1,.,.,-9%,?,.,.
CC1CN(C(=S)NC(=O)c2cccc([N+](=O)[O-])c2)CC(C)O1 (centres undefined),-4%,i,18%,8%,0.5µM*,1.3µM*
CCCc1nn2c(=O)cc(COC(=O)c3ccccc3NC(=O)COc3ccccc3F)nc2s1,-7%,i,-1%,0%,.,.
CCOC(=O)c1ccc(NC(=O)c2ccc3c(c2)C(=O)N(Cc2cccnc2)C3=O)cc1,-5%,i,-2%,8%,-52%,11µM*
Cc1cccc(C)c1NC(=O)Cn1c(=O)cc(C)c2c(C)nn(-c3cccc(Cl)c3C)c21,-2%,?,5%,16%,.,.
Cc1cc(C)nc(N/N=C/C2=C(N3CCOCC3)C(=C\c3ccc(Cl)cc3)/CC2)n1,-7%,i,-22%,?,10µM*,?
O=C(c1ccc2c(c1)OCO2)N(Cc1cc2cc3c(cc2nc1N1CCOCC1)CCC3)CC1CCCO1 (centres undefined),.,i,.,.,.,.
CCc1ccc(-c2cn3nc(C)c(C)nc3n2)cc1,5µM*,.,-7%,-13%,7.1µM*,?
Cc1ccc(N2C(=O)CS(=O)(=O)C23C(=O)N(Cc2ccc(Cl)cc2)c2ccccc23)cc1C (centres undefined),-12%,i,-20%,-1%,.,.
COC(=O)C1=C(C)NC(=S)NC1c1sccc1C (centres undefined),0%,i,-9%,-1%,16µM*,-10%
Cc1ccc(-n2c(C)cc(C(=O)CSc3nnnn3C)c2C)cc1,0%,i,-36%,-15%,?,13µM*
CC(C)NC(=S)NC(=O)c1ccc(-c2ccccc2)cc1,7%,i,-28%,-14%,2.5µM*,3.2µM*
